From the supplement of paper PMC7595190
Values without a mark were called inactive.

Columns and labels:
Experiment in all cases: CellTox Green cytotoxicity fluorescence relative to DMSO vehicle (fold of vehicle RFU); higher = more cell death (loss of membrane integrity), active = 2 or more
[1] = system: CMK
Outline: (§1)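 CellTox Green reagent was added when MV4-11, CMK and Kasumi-1 cells were seeded at 4.0 × 10^4 cells per well, and single compounds from the Selleckchem apoptosis library were added at final 0.01, 0.1 and 1 µM in DMSO (vehicle 0.1% DMSO). Fluorescence at Ex 485 nm and Em 520 nm was read after 24, 48 and 72 h at 37 °C, 5% CO2. The reported cytotoxicity corresponds to loss of membrane integrity, given as fold of the DMSO vehicle.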

[2] = system: Kasumi-1
Outline: as §1

[3] = system: MV4-11
Outline: as §1

Structure (SMILES)	CellTox Green cytotoxicity fluorescence ([1]; 0.01 µM, 24 h)	CellTox Green cytotoxicity fluorescence ([1]; 0.01 µM, 48 h)	CellTox Green cytotoxicity fluorescence ([1]; 0.01 µM, 72 h)	CellTox Green cytotoxicity fluorescence ([1]; 0.1 µM, 24 h)	CellTox Green cytotoxicity fluorescence ([1]; 0.1 µM, 48 h)	CellTox Green cytotoxicity fluorescence ([1]; 0.1 µM, 72 h)	CellTox Green cytotoxicity fluorescence ([1]; 1 µM, 24 h)	CellTox Green cytotoxicity fluorescence ([1]; 1 µM, 48 h)	CellTox Green cytotoxicity fluorescence ([1]; 1 µM, 72 h)	CellTox Green cytotoxicity fluorescence ([2]; 0.01 µM, 24 h)	CellTox Green cytotoxicity fluorescence ([2]; 0.01 µM, 48 h)	CellTox Green cytotoxicity fluorescence ([2]; 0.01 µM, 72 h)	CellTox Green cytotoxicity fluorescence ([2]; 0.1 µM, 24 h)	CellTox Green cytotoxicity fluorescence ([2]; 0.1 µM, 48 h)	CellTox Green cytotoxicity fluorescence ([2]; 0.1 µM, 72 h)	CellTox Green cytotoxicity fluorescence ([2]; 1 µM, 24 h)	CellTox Green cytotoxicity fluorescence ([2]; 1 µM, 48 h)	CellTox Green cytotoxicity fluorescence ([2]; 1 µM, 72 h)	CellTox Green cytotoxicity fluorescence ([3]; 0.01 µM, 24 h)	CellTox Green cytotoxicity fluorescence ([3]; 0.01 µM, 48 h)	CellTox Green cytotoxicity fluorescence ([3]; 0.01 µM, 72 h)	CellTox Green cytotoxicity fluorescence ([3]; 0.1 µM, 24 h)	CellTox Green cytotoxicity fluorescence ([3]; 0.1 µM, 48 h)	CellTox Green cytotoxicity fluorescence ([3]; 0.1 µM, 72 h)	CellTox Green cytotoxicity fluorescence ([3]; 1 µM, 24 h)	CellTox Green cytotoxicity fluorescence ([3]; 1 µM, 48 h)	CellTox Green cytotoxicity fluorescence ([3]; 1 µM, 72 h)
CC(=O)N1c2ccc(-c3ccc(C(=O)O)cc3)cc2[C@H](Nc2ccc(Cl)cc2)C[C@@H]1C	0.995	1.1	0.996	1.2	1.71	1.37	1.33	1.93	1.57	0.959	0.98	1.03	1.06	1.36	1.49	1.09	1.66	1.92									
C=CC(=O)N1CC(=Cc2ccc([N+](=O)[O-])cc2)C(=O)C(=Cc2ccc([N+](=O)[O-])cc2)C1	0.921	0.908	0.929	1.13	1.16	1.07	2.14 (active)	3.36 (active)	2.48 (active)	1.01	0.937	0.951	1.01	1.05	1.04	1.25	1.78	1.95	0.967	0.965	0.983	1.11	1.66	1.78	1.68	2.12 (active)	1.92
CCS(=O)(=O)N1CCN(c2ccc(Nc3ncc(C(N)=O)c(NC4CC4)n3)cc2)CC1 [Cerdulatinib]	0.961	0.986	0.983	0.961	1.07	0.888	1.13	1.64	1.34	0.959	0.983	1.01	0.98	1.06	1.07	0.928	1.08	1.15	0.937	0.94	0.941	0.942	0.965	0.965	0.949	1.07	1.11
Nc1ccccc1NC(=O)c1cnccn1	0.987	0.99	0.976	0.967	0.987	1.02	0.965	1.02	1.11	0.967	0.96	0.904	0.988	0.995	0.988	0.932	1	1.06	0.953	0.952	0.937	0.964	0.984	0.99	0.954	0.989	1.01
CC(C)(C)C[C@@H]1N[C@@H](C(=O)N[C@H]2CC[C@H](O)CC2)[C@H](c2cccc(Cl)c2F)[C@]12C(=O)Nc1cc(Cl)ccc12	0.996	1.03	1.05	0.963	0.971	0.947	1.02	1.04	1.01	1	0.996	1.03	0.991	0.994	1	0.906	1.02	1.04									
CCCCC(C=O)NC(=O)C(CC(C)C)NC(=O)C(CC(C)C)NC(C)=O (stereo not given)	0.991	0.967	0.962	0.984	0.984	1.01	2.35 (active)	3.65 (active)	2.82 (active)	1.01	0.993	0.999	1.01	1	1	1.03	1.11	1.16	0.985	1.01	1.01	1.01	1.02	1.01	1.16	2.16 (active)	2.42 (active)
CC(C)CC(NC(=O)C(Cc1ccccc1)CC(O)C(Cc1ccccc1)NC(=O)OC(C)(C)C)C(=O)NC(Cc1ccccc1)C(N)=O (stereo not given)	1	1	1.03	0.943	0.922	0.899	0.947	0.949	0.919	0.952	0.963	0.962	0.943	0.974	0.946	0.912	0.993	1	0.952	0.964	0.968	0.937	0.952	0.944	0.919	0.947	0.967
Cn1cc(-c2ccc3c(c2)CCN3C(=O)Cc2cccc(C(F)(F)F)c2)c2c(N)ncnc21	0.971	0.966	0.935	0.981	0.987	0.978	0.972	1.01	0.913	1.07	1.03	1.02	1.01	1.05	1.07	0.955	1.02	1.08									
COc1cc(C(=O)O)ccc1NC(=O)[C@@H]1N[C@@H](CC(C)(C)C)[C@](C#N)(c2ccc(Cl)cc2F)[C@H]1c1cccc(Cl)c1F [Idasanutlin]	0.938	0.944	0.96	0.943	0.953	1.01	0.963	1.01	0.933	1.01	0.971	0.962	0.966	0.949	0.947	1.01	1.03	1.03	0.983	0.967	0.97	0.971	0.958	0.972	0.967	1.03	1.1
CN(C)CC[C@H](CSc1ccccc1)Nc1ccc(S(=O)(=O)NC(=O)c2ccc(N3CCN(Cc4ccccc4-c4ccc(Cl)cc4)CC3)cc2)cc1[N+](=O)[O-]	0.932	0.938	0.907	0.982	0.992	1.02	1.48	1.67	1.52	1.07	1.11	1.18	1.17	1.49	1.66	1.44	1.81	1.84									
CCOc1cc(C(C)(C)C)ccc1C1=N[C@@](C)(c2ccc(Cl)cc2)[C@@](C)(c2ccc(Cl)cc2)N1C(=O)N1CCN(CCCS(C)(=O)=O)CC1	0.987	0.993	1.01	0.995	0.996	1	1.02	1.05	1.02	0.977	0.992	1.01	0.987	0.969	0.96	1.03	1.03	1.03									
O=C(NS(=O)(=O)c1ccc(Br)s1)c1ccc(Cl)cc1Cl [Tasisulam]	0.98	0.972	0.934	0.99	0.99	0.959	0.986	1	0.903	1.02	1.02	1.01	1.01	0.99	0.984	0.975	0.963	0.96	0.957	0.955	0.954	0.99	0.984	0.992	1	0.989	1
CC(=O)O/N=C1/C(c2c(O)[nH]c3cc(Br)ccc23)=Nc2ccccc21 [BIO-acetoxime]	1.02	0.999	0.97	0.981	0.97	0.981	0.973	0.945	1.12	1.05	1.05	1.04	1.02	1.04	1.04	0.974	1.07	1.11									
CCCC[C@@H](C=O)NC(=O)[C@H](CC(C)C)NC(=O)OCc1ccccc1 [Calpeptin]	1	0.98	0.961	0.992	1	1.02	0.994	1.01	1.01	0.957	0.968	0.962	0.965	0.93	0.913	1.01	1.02	1.03									
